Measured values taken from PubChem BioAssay (NCATS).
Values joined by “and” are separate entries in the source; they are usually repeats but may differ in a detail not shown here. Equal entries are not always repeated. Inconclusive results are not listed. Entries that show only a call come without a potency. Values without a mark were called inactive. Active and inactive are the calls of the source. Calls come from the whole dose curve; as a rule, active = well fitted curve in the direction sought with a large enough effect; inconclusive = small, poorly fitted or top-dose-only effect, or another doubt; inactive = no such curve, though single readings can be large; an effect the other way counts as inactive or inconclusive.

Assays:
[1] = target: Cytochrome P450 3A7 (Homo sapiens) (UniProt P24462); experiment: Cytochrome P450 family 3 subfamily A member 7 (CYP3A7) small molecule antagonists: luciferase biochemical qHTS assay (AID 1963596); note: nearly all actives have a fitted effect of over 40% in size
In short: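 Enzyme-substrate mix + cpd (DMSO), 10 min RT; + NADPH regen system, 1 h RT; + luciferin detection reagent, 20 min RT; luminescence read. Proluciferin substrate, P450-Glo format, 1536-well qHTS.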

[2] = Viability qHTS for spleen associated tyrosine kinase inhibitor (SYKi) naive MV4-11 cells (AID 1963823); note: nearly all actives have a fitted effect of over 40% in size; note: potency is the fitted concentration of half-maximal effect
In short: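 Read-out: CellTiter-Glo luminescence. Exposure: 72 hr, 37 C, 5% CO2, 95% humidity. Cells: MV4-11 without SYK inhibitor history, 500/well, qHTS format.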

[3] = Viability qHTS for spleen associated tyrosine kinase inhibitor (SYKi) drug resistant MV4-11 cells (AID 1963824); note: nearly all actives have a fitted effect of over 35% in size; note: potency is the fitted concentration of half-maximal effect
In short: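 SYK-inhibitor-resistant MV4-11 AML cells were seeded at 500 per well onto compound and cultured 72 hours (37 °C, 5% CO2). CellTiter-Glo was then added, and after 10 min at room temperature, luminescence gave viability.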

[4] = Cellular viability qHTS for adrenocortical cancer (ACC) cell line SW-13 (AID 1963989); details: SW-13 ACC cells viability, CellTiter-Glo, 48 h; activity (max response): stronger effect = lower value;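 note: cells grown in serum-free medium with ITS supplement; nearly all actives have a fitted effect of over 65% in size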
In short: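 IC50 and maximal-response values come from four-parameter logistic fits of titration data. SW-13 cells in serum-free medium received compounds (up to 46 uM final) for 48 h before CellTiter-Glo luminescence.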

[5] = Cellular viability qHTS for adrenocortical cancer (ACC) cell line NCI-H295R (AID 1963990); note: nearly all actives have a fitted effect of over 60% in size
In short: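 Adrenocortical carcinoma cells, suspended at 300 000 cells/mL in serum-free DMEM plus ITS, rested overnight before pin transfer of compound. After two days' incubation, ATP-dependent luminescence was recorded and curve-fitted.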

Sequence of Cytochrome P450 3A7 (Homo sapiens) (P24462 whole entry, looked up): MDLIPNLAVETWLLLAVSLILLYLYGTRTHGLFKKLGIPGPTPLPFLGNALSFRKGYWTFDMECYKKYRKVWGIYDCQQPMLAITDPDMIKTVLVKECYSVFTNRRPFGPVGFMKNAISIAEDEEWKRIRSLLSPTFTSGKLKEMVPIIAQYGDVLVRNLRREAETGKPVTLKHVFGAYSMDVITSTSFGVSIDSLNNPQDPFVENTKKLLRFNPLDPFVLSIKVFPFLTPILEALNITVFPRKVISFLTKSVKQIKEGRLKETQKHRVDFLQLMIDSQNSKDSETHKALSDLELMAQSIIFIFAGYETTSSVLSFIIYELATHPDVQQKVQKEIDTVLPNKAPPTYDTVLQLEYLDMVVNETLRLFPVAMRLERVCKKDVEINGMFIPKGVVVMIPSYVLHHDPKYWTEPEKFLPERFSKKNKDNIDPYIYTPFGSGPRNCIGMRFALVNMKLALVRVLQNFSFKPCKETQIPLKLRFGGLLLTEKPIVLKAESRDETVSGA

| Structure (SMILES) | Potency [1] | Potency [2] | Potency [3] | activity (max response) [4] | Potency [5] | activity change, negative = inhibition [1] | viability (% of control) [2] | viability, % of control [3] | activity change, negative = viability loss [5] |
| --- | --- | --- | --- | --- | --- | --- | --- | --- | --- |
| CN(C)CCN1C(=O)c2ccccc2N(C)c2ccccc21 | inactive | inactive | inactive | -13.1% | inactive |  |  |  |  |
| Cc1cc(-c2cc(OC(=O)c3ccccc3)ccc2Cl)cc2nnc(Nc3ccc(OCCN4CCCC4)cc3)nc12 | inactive | 2000 nM (active) | 1590 nM (active) | 9.34% | inactive |  |  |  |  |
| CC1(C)O[C@@H]2C[C@H]3[C@@H]4C[C@H](F)C5=CC(=O)C=C[C@]5(C)[C@@]4(F)[C@@H](O)C[C@]3(C)[C@]2(C(=O)CO)O1 | inactive | inactive | 20900 nM (active) | -5.78% and 9.51% | inactive |  |  |  |  |
| CC1(C)CO[C@@H](CC(=O)O)CN1 | inactive | inactive | inactive | 8.37% | inactive |  |  |  |  |
| CC(=O)Oc1c(C)c(C)c2c(c1C)CC[C@@](C)(CCC[C@H](C)CCC[C@H](C)CCCC(C)C)O2 | inactive | inactive | inactive | 2.68% | inactive |  |  |  |  |
| C=CCN1CCc2nc(N)sc2CC1 | inactive | inactive | inactive | 1.2% | inactive |  |  |  |  |
| Cc1ccc(=O)n(-c2ccccc2)c1 | inactive | inactive | inactive | 13.5% | inactive |  |  |  |  |
| O=C(NCCCN1CCOCC1)c1ccc(Cl)cc1 | inactive | inactive | inactive | 5.56% | inactive |  |  |  |  |
| C[C@](N)(Cc1ccc(O)cc1)C(=O)O |  |  |  | -6.01% |  | 1.38% [at 4.83 µM] | 79.1% [at 4.97 µM] | 90.5% [at 4.97 µM] | -1.14% [at 3.81 µM] |
| CC(C)(C)NCC(O)COc1cccc2c1C[C@H](O)[C@H](O)C2 (stereo not given in full) | inactive | inactive | inactive | 9.63% | inactive |  |  |  |  |
| O=Cc1ccccc1C=O | inactive | inactive | inactive | 0.792% | inactive |  |  |  |  |
| CCCCCCCCCCCCCCCCCCN(C)C | inactive | inactive | inactive | -1.14% | inactive |  |  |  |  |
| COc1cc(OC)cc(OC)c1 | inactive | inactive | inactive | 5.62% | inactive |  |  |  |  |
| COc1ccc(CN(CCN(C)C)c2ncccn2)cc1 | inactive | inactive | inactive | -7.84% | inactive |  |  |  |  |
| CN1CCN(CC(=O)N2c3ccccc3C(=O)Nc3cccnc32)CC1 |  |  |  | -3% |  | 12.3% [at 4.83 µM] | 98.6% [at 4.97 µM] | 96.6% [at 4.97 µM] | -2.51% [at 3.81 µM] |
| Cn1c(=O)c2[nH]c(Br)nc2n(C)c1=O | inactive | inactive | inactive | -1.12% | inactive |  |  |  |  |

| Structure (SMILES) | Potency [1] | Potency [2] | Potency [3] | activity (max response) [4] | Potency [5] | activity change, negative = inhibition [1] | viability (% of control) [2] | viability, % of control [3] | activity change, negative = viability loss [5] |
| --- | --- | --- | --- | --- | --- | --- | --- | --- | --- |
| CC(C)Cn1cnc2c1c(=O)n(C)c(=O)n2C | inactive | inactive | inactive | -11.6% | inactive |  |  |  |  |
| CN(C)C(=O)c1cc2cnc(Nc3ccc(N4CCNCC4)cn3)nc2n1C1CCCC1 | inactive | 2310 nM (active) | 5170 nM (active) | -9.21% | inactive |  |  |  |  |
| CN1CCOC(c2ccccc2)c2ccccc2C1 (stereo not given) | inactive | inactive | inactive | -0.385% | inactive |  |  |  |  |
| CN=C(NC#N)Nc1ccc(C2=NNC(=O)CC2C)cc1 (stereo not given) | inactive | inactive | inactive | -6.43% | inactive |  |  |  |  |
| CCCCCCCC(=O)[O-].CCCCCCCC(=O)[O-].[Zn+2] | inactive | inactive | inactive | 2.96% | inactive |  |  |  |  |
| NCC(=O)CCC(=O)O | inactive | inactive | inactive | 16.5% | inactive |  |  |  |  |
| O=C(O)/C=C\C(=O)O | inactive | inactive | inactive | 6.23% | inactive |  |  |  |  |
| O=C(O)CP(=O)(O)O | inactive | inactive | inactive | 1.41% | inactive |  |  |  |  |
| CCOc1ccc(NC(C)=O)cc1 | inactive | inactive | inactive | -8.62% | inactive |  |  |  |  |
| CC(=O)NC(Cc1ccccc1)C(=O)O (stereo not given) | inactive | inactive | inactive | -3.3% | inactive |  |  |  |  |
| O=C(Cn1ccnc1[N+](=O)[O-])NCCO | inactive | inactive | inactive | 10.4% | inactive |  |  |  |  |
| COc1cc(S(N)(=O)=O)cc(C(=O)O)c1OC | inactive | inactive | inactive | 10.1% | inactive |  |  |  |  |
| Cc1sccc1Br | inactive | inactive | inactive | -3.04% | inactive |  |  |  |  |
| CCOc1ccc(NC(=O)CC(C)O)cc1 (stereo not given) | inactive | inactive | inactive | -9.31% | inactive |  |  |  |  |
| C/C(=N\O)c1ccc(OCC(=O)N2CCCCC2)cc1 | inactive | inactive | inactive | -4.8% | inactive |  |  |  |  |
